This is a sample that favours compounds with a hit; in the whole collection about 3% have one here.
PMP22 txn = PMP22 gene transcription modulation. 43,000 tested, 2% active. Potency, µM (highest dose often 57.5 µM), without a hit: at the top dose activity change, negative = inhibition, most hits filed as inhibitors. AID 1508649. S16 Pmp22-F2sN Schwann cells, FLuc/NLuc coincidence luminescence, 24 h; active means clear falling dose curves in both reporters; inconclusive means both reporters move, but less clearly or upward; inactive means either reporter flat; the % is the NLuc reporter signal; further: on the % scale 0 is the no-effect control and ±100 the full control effect
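qHTS, 1536-well. Cells seeded, compounds added by pin tool, 24 h 37C. Nano-Glo reagent 1 (lysis/FLuc), 10 min RT, read; Stop&Glo, 10 min RT, read NLuc.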
GALC G270D act = raises human GALC G270D mutant activity in cells; 45,000 tested, 0.1% active; Potency, µM (highest dose often 57.5 µM), most hits filed as activators; P54803; 145M-Twi-hGALC-G270D cells (Twitcher mouse brain line with human GALC G270D), HMU-beta-Gal fluorescence, 48 h; further: 0% is about no effect; nearly all actives have a fitted effect of over 65% in size
Target sequence (P54803 whole entry G286D): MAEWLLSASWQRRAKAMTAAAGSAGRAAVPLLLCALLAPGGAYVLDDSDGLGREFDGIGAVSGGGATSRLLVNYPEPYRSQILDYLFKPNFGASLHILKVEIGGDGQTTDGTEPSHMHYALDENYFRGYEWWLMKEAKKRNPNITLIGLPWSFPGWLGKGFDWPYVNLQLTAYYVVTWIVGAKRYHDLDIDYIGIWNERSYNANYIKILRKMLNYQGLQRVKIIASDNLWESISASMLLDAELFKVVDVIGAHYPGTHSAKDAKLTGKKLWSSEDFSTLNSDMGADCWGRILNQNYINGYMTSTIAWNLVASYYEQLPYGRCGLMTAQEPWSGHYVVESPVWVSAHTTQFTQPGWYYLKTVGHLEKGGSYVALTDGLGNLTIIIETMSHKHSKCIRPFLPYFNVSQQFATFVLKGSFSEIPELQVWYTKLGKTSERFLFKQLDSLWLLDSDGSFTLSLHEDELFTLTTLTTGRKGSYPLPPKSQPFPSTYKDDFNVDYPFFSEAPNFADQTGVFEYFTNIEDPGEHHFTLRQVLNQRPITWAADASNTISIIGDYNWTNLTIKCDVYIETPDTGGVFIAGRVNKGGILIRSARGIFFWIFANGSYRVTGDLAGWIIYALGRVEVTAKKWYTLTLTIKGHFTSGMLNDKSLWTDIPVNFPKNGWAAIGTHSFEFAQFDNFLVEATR
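Mutant human GALC (G270D), stably expressed in a Twitcher mouse brain cell line lacking endogenous GALC, is measured in live-treated cells via 6-hexadecanoylamino-4-methylumbelliferyl-β-galactoside hydrolysis (0.1 mM final, pH 5.2) with fluorescent detection.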
pS6 MEF inh = mTORC1 pathway inhibition measured by phospho-rpS6; Potency, µM (top dose mostly 38.3 µM), for the others: at the top dose activity change, negative = inhibition, hits mostly inhibitors; AID 493208; Tsc2-/- p53-/- MEF, phospho-rpS6 immunofluorescence/PI, 24 h; 44,000 tested, 0.78% active;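 further: plate controls were DMSO for no effect and rapamycin for full effect; nearly all actives have a fitted effect of over 50% in size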
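Read-out: phospho-S6 Alexa-488 intensity over PI intensity per well, scored as % active cells using thresholds from rapamycin (7.5 nM) and DMSO controls. Tsc2-/-, p53-/- MEFs exposed to compound for 24 h; PI cell count recorded as viability.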
S16 F2sN tox = cytotoxicity in S16 Pmp22-F2sN Schwann cells; S16 Pmp22-F2sN Schwann cells viability, CellTiter-Glo, 24 h; Potency, µM (titrated, usually from 57.5 µM), without a hit: at the highest dose activity change, negative = cytotoxicity, usual class: cytotoxic; 43,000 tested, 0.48% active; further: on the % scale 0 is the no-effect control and ±100 the full control effect; nearly all actives have a fitted effect of over 65% in size
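S16 Pmp22-F2sN Schwann cells (500-1,000/well) in phenol-red-free DMEM with 10% FBS received 23 nL compound by pin tool for 24 h at 37 °C. Viability was then read as CellTiter-Glo luminescence after 15 min at room temperature.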
p53null 32C kill = kills p53 null cells at the permissive temperature | AID 903 | 55,000 tested, 0.62% active | Potency, µM (highest dose often 46.1 µM), inactives show at the top dose activity change, negative = cytotoxicity, usual class: cytotoxic | H1299-neo p53 null cells, ATP luminescence, 24 h, 32C;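 further: 0% = DMSO only and -100% = full killing by 100 µM tamoxifen; nearly all actives have a fitted effect of over 55% in size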
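We seeded p53-null H1299-neo cells, incubated them overnight at 37C, and added compounds across a range up to 46 uM. After 24 hours at 32C, ATP reagent was applied for 20 min at room temperature and luminescence recorded.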
p53null 39C kill = selectivity test: cytotoxicity in p53 null cells, nonpermissive temperature | H1299 p53-null (neo) cells, 39C, ATPlite viability, 24 h | Potency, µM (doses to about 46.1 µM), for the others: at the highest dose activity, negative = cell killing, most hits filed as cytotoxic | 55,000 tested, 0.97% active;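 further: 0% = DMSO only and -100% = full killing by 100 µM tamoxifen; nearly all actives have a fitted effect of over 50% in size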
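Luminescent ATP signal reported cell survival after H1299 lines (neo, p53 null; or p53 A138V) received up to 46 uM compound and 24 hr incubation at 39C.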
* hit, by the source's call. Unless noted, the call rests on the fitted dose curve; in most records, active means well fitted curve in the direction sought with a large enough effect; inconclusive means small, poorly fitted or top-dose-only effect, or another doubt; inactive means no such curve, though single readings can be large; an effect the other way counts as inactive or inconclusive. Potency means the concentration at half of the fitted maximal effect.

Screening CS(=O)(=O)c1ccc(Sc2nc3ccccc3s2)c([N+](=O)[O-])c1 returned p53null 32C kill 12.6µM*.
`CCOc1ccc(C2CC(=O)c3c([nH]c(C(=O)OCCOc4ccccc4)c3C)C2)cc1` (stereo not drawn) gave PMP22 txn inconclusive, GALC G270D act inactive, pS6 MEF inh -10.4%, S16 F2sN tox 28.2µM*, p53null 32C kill -23.1% and p53null 39C kill inconclusive.
Screening Cc1oc(-c2cccc(Cl)c2)nc1CN1CCCC(C(=O)NCCc2ccc(Cl)cc2)C1 (stereo not drawn) returned PMP22 txn inconclusive, GALC G270D act inactive, pS6 MEF inh 0.4%, S16 F2sN tox inconclusive, p53null 32C kill -1.4% and p53null 39C kill 20µM*.
CCOc1ccc(-c2nonc2NC(=O)c2oc3ccc(Br)cc3c2C)cc1 was read as PMP22 txn inconclusive, GALC G270D act inactive, pS6 MEF inh -22.9%, S16 F2sN tox -14.9%, p53null 32C kill 12.6µM* and p53null 39C kill inconclusive.
CCc1ccc(NC(=O)[C@H](CSCc2ccccc2)N2Cc3ccccc3C2=O)cc1 was read as PMP22 txn -4.8%, GALC G270D act inactive, pS6 MEF inh -3.8%, S16 F2sN tox 3.0%, p53null 32C kill -1.4% and p53null 39C kill 12.5%.
Screening Cc1cccc(N2CCN(c3ncnc4onc(C)c34)CC2C)c1 (stereo not drawn) returned PMP22 txn 11.3µM*, GALC G270D act inactive, pS6 MEF inh -1.8%, S16 F2sN tox inconclusive, p53null 32C kill inconclusive and p53null 39C kill inconclusive.
`CCCc1nn2cc(-c3ccc(C)c(C)c3)nc2s1` gave PMP22 txn -0.1%, GALC G270D act inactive, pS6 MEF inh 0.8%, S16 F2sN tox -0.3%, p53null 32C kill 7.94µM* and p53null 39C kill 10µM*.
Screening COc1ccc(C)cc1NS(=O)(=O)c1c(C)nc2sc(C)cn2c1=O returned PMP22 txn -34.0%, GALC G270D act inactive, pS6 MEF inh -6.6%, S16 F2sN tox 0.2%, p53null 32C kill -7.0% and p53null 39C kill -5.8%.
For COc1cc(NC(=O)c2ccc(C)cc2)ccc1NC(=O)c1cc2ccccc2o1 the results were PMP22 txn -14.1%, GALC G270D act inactive, pS6 MEF inh -1.3%, S16 F2sN tox -1.2%, p53null 32C kill -3.6% and p53null 39C kill 19.4%.
c1ccc(-c2cc(-c3ccccc3)c3c(n2)-c2ccccc2OC3)cc1 was read as PMP22 txn 6.9%, GALC G270D act inactive, pS6 MEF inh 1.0% and S16 F2sN tox 23.6%.
Screening O=C(Nc1ccc(F)cc1)N1CCN(c2ccc3nnc(-c4ccc(F)cc4)n3n2)CC1 returned PMP22 txn inconclusive, GALC G270D act inactive, pS6 MEF inh -0.2%, S16 F2sN tox inconclusive, p53null 32C kill 2.5% and p53null 39C kill -15.6%.
CC(=O)Nc1ccc2nc(SCCOc3ccccc3Cl)sc2c1 was read as PMP22 txn -57.7%, GALC G270D act inactive, pS6 MEF inh -7.9%, S16 F2sN tox -5.8%, p53null 32C kill -6.6% and p53null 39C kill inconclusive.
Screening CCOC(=O)c1cc2c(=O)n3ccccc3nc2n(Cc2ccco2)c1=NC(=O)c1cccc(C)c1 returned PMP22 txn inconclusive, GALC G270D act inactive, pS6 MEF inh -1.1%, S16 F2sN tox inconclusive, p53null 32C kill -8.0% and p53null 39C kill 6.8%.
`CCc1ccc(-c2[nH]nc3nc(-c4cc(OC)ccc4OC)cc(C(=O)O)c23)cc1` gave PMP22 txn 8.7%, GALC G270D act inactive, pS6 MEF inh inconclusive, S16 F2sN tox -0.8%, p53null 32C kill 10µM* and p53null 39C kill 3.98µM*.
For O=C(Nc1nnc(SCC(=O)N2CCCc3ccccc32)s1)c1ccccc1 the results were p53null 32C kill 7.94µM*.
For Cc1ccc(C)c(-c2nnc(NC(=O)c3ccc4c(c3)OCCO4)o2)c1 the results were PMP22 txn inconclusive, GALC G270D act inactive, pS6 MEF inh 0.1%, S16 F2sN tox inconclusive, p53null 32C kill -11.7% and p53null 39C kill 7.94µM*.
Screening CCOc1ccc2nc(NC(=O)c3nc(SC)ncc3Cl)sc2c1 returned PMP22 txn inconclusive, GALC G270D act inactive, pS6 MEF inh -3.7%, S16 F2sN tox 1.1%, p53null 32C kill 6.4% and p53null 39C kill 15.1%.
`COC(=O)c1ccc(OCC2c3cc(OC)c(OC)cc3CCN2C(=O)c2ccc(OC)cc2)cc1` (stereo not drawn) gave PMP22 txn 0.2%, GALC G270D act inactive, pS6 MEF inh 8.4%, S16 F2sN tox 1.4%, p53null 32C kill 10.0% and p53null 39C kill 13.1%.
`O=C(NCc1cccc(Cl)c1)c1cnc(N2CCOCC2)c2ccccc12` gave PMP22 txn -26.1%, GALC G270D act inactive, pS6 MEF inh -12.1%, S16 F2sN tox 18.5%, p53null 32C kill 3.6% and p53null 39C kill 3.7%.
CCC(=O)C1=C(c2ccc(F)cc2)N(C(=O)CC)n2cnnc2S1 was read as PMP22 txn inconclusive, GALC G270D act inactive, pS6 MEF inh 11.7µM*, S16 F2sN tox inconclusive, p53null 32C kill -2.1% and p53null 39C kill -1.1%.
Screening CCOC(=O)C1CCN(C(=O)c2ccc(NC(=O)c3nsc4ccccc34)cc2)CC1 returned PMP22 txn -4.6%, GALC G270D act inactive, pS6 MEF inh -6.6%, S16 F2sN tox inconclusive, p53null 32C kill -24.4% and p53null 39C kill inconclusive.
For CC(=O)Nc1ccc(NS(=O)(=O)c2ccc3c(c2)CC(C)N3C(=O)C2CCC2)cc1 (stereo not drawn) the results were PMP22 txn inconclusive, GALC G270D act inactive, pS6 MEF inh -8.4%, S16 F2sN tox -29.2%, p53null 32C kill -7.9% and p53null 39C kill -11.1%.

Compound activity deposited in PubChem BioAssay by National Center for Advancing Translational Sciences (NCATS).
